A selection: hits, their analogues and other compounds. The true share with any hit is near 1.7%.
N-glyco inh – increase of ERlucT glycosylation luciferase signal, primary screen, N-linked glycosylation inhibitor project, D54 ERlucT cells, luminescence, set 2. 0.23% of 360,000 active. reporter increase, % at 12.5 µM. D54 ERlucT glycosylation luciferase reporter, 24 h; percent of 100 nM tunicamycin response;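 active = mean luciferase reporter signal, scaled so untreated is 0 and the glycosylation-blocking control 100, at or above a set limit in every replicate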;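 also: luciferase carries N-glycosylation sites so blocking glycosylation raises the light; 0% = median of neutral control wells and 100% = median of 100 nM tunicamycin wells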
aDG glyco up – activators of alpha-DG glycosylation, primary screen, uHTS, Pro5-aDG cells, AlphaScreen; alpha-DG glycosylation AlphaScreen (IIH6); 0% Pro5, 100% B10-LARGE cell signal; activation, % at 10 µM; 0.22% of 360,000 active;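 active = activation of at least 8% versus controls, or a plate z-score of at least 8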;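 also: Pro5 are CHO cells carrying HIG-tagged alpha-DG that lacks glycosylation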
Vif inh – HIV Vif self-association inhibitors, primary screen, imaging, HEK293T, single point | HEK293T cells, Vif self-association by quenched fluorescence, 24 h | inhibition, % at 7.49 µM | 0.35% of 340,000 active | AID 602346, 2012; in the data active = inhibition above about 50%, passing the limit was not always enough
Cardio protect – cardioprotection against H2O2-induced cell death, primary screen, uHTS, H9c2 cells, ATPLite luminescence. 0.63% of 360,000 active. H9c2 cardiomyocytes, H2O2 injury protection, 2 h. AID 588492, 2011. protection from H2O2 cell death, % at 20 µM;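 active = compounds giving at least 50% protection of heart cells from peroxide-induced death in the single-dose screen, raw or plate-pattern-corrected value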;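 also: 0% = DMSO wells with peroxide and 100% = DMSO wells without peroxide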
ARNT TACC3 PPI – disruptors of ARNT/TACC3 protein interaction, primary screen, biochemical, AlphaScreen, single concentration; inhibition, % at 9.99 µM; Transforming acidic coiled-coil-containing protein 3 (Homo sapiens), Q9Y6A5; AID 623870, 2012; AlphaScreen His-ARNT PAS-B/GST-TACC3 binding, luminescence; TACC3 fragment carries E629A point mutation; 0.66% of 390,000 active;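 active = mean inhibition of replicates at least 50% and at least half of replicates each reaching 50%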;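 also: 0% = complete ARNT plus TACC3 wells and 100% = ARNT alone without TACC3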
ARNT Alpha ctr – AlphaScreen signal interference compounds, dose response, artefact control for ARNT-TACC3 interaction inhibitor project, biochemical, luminescence, cherry-pick. shares compounds with ARNT TACC3 PPI. His-ARNT PASB-GST AlphaScreen artifact counter-screen. AC50, µM (top dose mostly 68 µM), for inactives: at the highest dose activity change, negative = signal decrease. 50% of 1,200 active. AID 651705, 2012;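 active = every separate test run was called active for a drop in luminescence, with AC50 within twice the top valid dose, actives reach about 71 µM in these data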
Starred values were filed as active, the others as inactive; i = inactive; . = no result given; + = active, no number; [ ] = remark or other dose.

SMILES	N-glyco inh	aDG glyco up	Vif inh	Cardio protect	ARNT TACC3 PPI	ARNT Alpha ctr
Cc1noc(C)c1NC(=O)N(C)C[C@H]1Oc2c(NC(=O)c3ccc(-c4nccs4)cc3)cccc2C(=O)N([C@@H](C)CO)C[C@@H]1C	.	.	.	.	2	.
CCCCOC(=O)C[N+](C)(C)CCOC1CC2CCC1(C)C2(C)C (configuration not stated)	3	0	-4	0	.	.
CC(O)(c1ccccc1)c1nc(-c2cccc(C(F)(F)F)c2)cs1 (configuration not stated)	2	0	.	-8	.	.
COc1cc(CCC(=O)Nc2ncc(C)s2)cc(OC)c1OC	3	0	2	0	5	.
Cc1ccc(S(=O)(=O)n2nc(C)c(C#N)c2N)cc1	1	0	-2	8	67*	2%
COc1ccc(NC(=O)Nc2ccc3c(c2)C(=O)N([C@H](C)CO)C[C@H](C)[C@@H](CN(C)C(=O)Nc2ccccc2)OCCCC[C@@H](C)O3)cc1	.	.	.	.	-4	.
CC=Cc1ccc2n(c1=O)C[C@@H]1[C@@H](CO)[C@H](C(=O)NCCc3ccncc3)[C@H]2N1Cc1ccncc1 (mixture of isomers)	.	.	.	.	-2	.
COc1ccc(/C=N/Nc2nnc(C)n2N)cc1OC(C)=O	7	1	-6	-7	1	.
CCC(=O)N1C[C@@H](C)[C@H](OC)CN(C)C(=O)c2cc(NC(=O)Nc3cccc(F)c3)ccc2OC[C@H]1C	.	.	.	.	0	.
C[C@@H]1CN([C@H](C)CO)S(=O)(=O)c2ccc(-c3ccccc3)cc2O[C@@H]1CN(C)Cc1ccccn1	.	.	.	.	1	.
NNC(=O)c1ccc(O)cc1O	2	0	-1	8	56*	-8%
Oc1ccc(/C=N/Nc2ccc(Cl)nn2)c(O)c1O	1	0	i	13	55*	4.5µM*
CC(=O)NC(c1ccc(Cl)cc1Cl)c1ccc2cccnc2c1O (configuration not stated)	-11	0	-6	35	66*	22µM*
O=C(CSc1nnc(-c2ccccn2)o1)Nc1ccccc1C(F)(F)F	-1	0	6	4	55*	-12%
CC(=O)N1CN(Cc2ccccn2)Cc2c1sc1c2CCCC1	3	0	13	9	71*	-15%
Cc1cccc(S(=O)(=O)N[C@H]2CC[C@@H](CCn3cc(-c4ccccn4)nn3)O[C@@H]2CO)c1	.	.	.	.	102*	44µM*
Cc1cc2oc3ccc(NCCCN4CCOCC4)cc3c(=O)c2cc1C	5	1	-9	-22	.	.
C[C@@H](Nc1nc(-c2ccccn2)nnc1-c1ccccc1)c1ccccc1	.	.	.	.	.	2.4µM*
O=C(N/N=C/c1c(O)ccc2ccccc12)c1ccc(CO)nc1	-10	0	3	59*	59*	67µM*
CCOC(=O)/C(C#N)=C\c1cc(C)n(-c2ccccc2)c1C	-15	0	0	-14	0	.
O=C(O)CSc1cccc2cccnc12	0	0	6	1	60*	-18%
O=C(O)CCc1nc2ccccc2c(=O)[nH]1	-1	0	5	0	-1	.
NC(=O)CSc1nnc(-c2ccc(O)cc2)n1Cc1ccco1	0	0	22	-1	38*	28µM*
CC1CCN(C(=O)c2[nH]cnc2C(=O)N[C@H](C)c2ccccc2)CC1	-1	0	7	-4	5	.
C[C@H]1CN([C@@H](C)CO)C(=O)c2cccc(NC(=O)c3ccc(-c4nccs4)cc3)c2O[C@@H]1CN(C)C(=O)Nc1ccccc1	.	.	.	.	-4	.
SMILES	N-glyco inh	aDG glyco up	Vif inh	Cardio protect	ARNT TACC3 PPI	ARNT Alpha ctr
O=S(=O)(N[C@@H]1CCCN(Cc2ccc(OCCO)cc2)C1)c1cccc2cccnc12	.	.	.	.	80*	24µM*
C[C@H]1CN([C@@H](C)CO)C(=O)c2cc(NC(=O)CCC(F)(F)F)ccc2O[C@@H]1CN(C)S(=O)(=O)c1ccc(F)cc1	.	.	.	.	-3	.
CCOc1ccc(Nc2cc3n(c(=O)n2)CCc2cc(OC)c(OC)cc2-3)cc1	0	0	-2	12	43*	-16%
c1ccc(CNc2nc(-c3ccccn3)nnc2-c2ccccc2)cc1	.	.	.	.	.	0.79µM*
COc1cc(-c2nnc(NC(=O)c3ccco3)o2)cc(OC)c1OC	4	0	-17	4	43*	-13%
O=C(CNCc1ccccn1)Nc1cc(C(F)(F)F)ccc1N1CCOCC1	3	0	3	8	58*	-19%
O=C(CSc1ccc(-c2ccccn2)nn1)NCc1ccc(Cl)cc1	2	0	-6	9	53*	69µM*
O=c1cc(N2CCN(c3ccc(F)cc3)CC2)[nH]c(=O)n1C1CCCCC1	3	0	-30	8	-1	.
CCC(=O)N(CC)C[C@@H]1[C@@H](c2ccccc2)[C@H](CO)N1C(C)=O	.	.	.	.	-8	.
CC(C)(C)OC(=O)NCc1ccc(NC(=O)c2nc[nH]c2C(=O)NCCN(CCNC(=O)c2[nH]cnc2C(=O)Nc2ccc(CNC(=O)OC(C)(C)C)cc2)CCNC(=O)c2[nH]cnc2C(=O)Nc2ccc(CNC(=O)OC(C)(C)C)cc2)cc1	2	0	-3	0	0	.
O=C(Nc1ccc2c(c1)[C@@H]1C[C@H](CC(=O)N3CCc4ccccc4C3)O[C@@H](CO)[C@@H]1O2)c1ccc2c(c1)OCO2	.	.	.	.	51*	49µM*
Cc1oc(C(=O)O)cc1COc1cccc2cccnc12	0	0	-2	10	59*	-22%
O=C(CC(=O)N/N=C/c1ccccc1O)NCc1cccnc1	2	0	8	63*	48*	-19%
c1ccc(CCNc2ncnc3sccc23)nc1	-3	0	-7	-15	0	.
O=C(Oc1ccc(Cl)c2cccnc12)c1cccnc1	9	0	-8	39	69*	50µM*
O=C1C2CCCCN2C(=O)N1CCCCN1CCN(c2cccc(Br)c2)CC1 (configuration not stated)	-1	0	-6	4	+	-13%
O=c1cc(N/N=C/c2ccccc2)[nH]c(=O)[nH]1	24	0	1	2	20*	1%
Cc1ccc(C(=O)Nc2nc(-c3ccccn3)cs2)s1	1	2	-8	59*	54*	38µM*

High-throughput results from PubChem BioAssay.
